Experiment [1] can be described thus: APR_HepG2_CellCycleArrest_24hr: Apredica 24-hour HepG2 Assay for Cell Cycle Arrest (AID 2282905).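 Also: cell cycle arrest scored as ratio of 2N to 4N nuclear DNA content.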 The note with it: imaging, actives raise or lower the signal. A digest of the protocol: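 Compounds at 0.39–200 uM (0.5% DMSO) for 24 h, then fixed and Hoechst 33342 stained. Cell-cycle analysis of nuclear DNA content by high-content imaging, fitted bidirectionally versus DMSO.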

Experiment [2] in a line: APR_HepG2_NuclearSize_24hr: Apredica 24-hour HepG2 Assay for Nuclear Size (AID 2282907). To be noted: high-content imaging, actives raise or lower the signal. Put shortly:
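HepG2 cells exposed 24 h to compounds at 0.39–200 uM (0.5% DMSO), fixed, Hoechst 33342 stained and imaged at 20x; nuclear diameter measured by automated image analysis, fitted bidirectionally against DMSO controls.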

Experiment [3] can be described thus: APR_HepG2_CellLoss_24hr: Apredica 24-hour HepG2 Assay for Cell Loss (AID 2282908).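 As to AC50: fit in both directions so a hit may be cell loss or gain.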 The note with it: high-content imaging. A digest of the protocol: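 HepG2 cells exposed 24 hr to 0.39–200 uM compound in duplicate at 0.5% v/v final DMSO. Cells fixed in 3.7% formaldehyde and Hoechst 33342-stained. Cell number came from nuclear imaging at 20x. Bidirectional fit versus DMSO.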

Experiment [4] is described as follows: APR_HepG2_MitoticArrest_24hr: Apredica 24-hour HepG2 Assay for Mitotic Arrest (AID 2282910). The note with it: high-content imaging, actives raise or lower the signal. Put shortly: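 HepG2 human liver cells were exposed to compounds at 0.39–200 uM (10 concentrations, duplicate) in 0.5% v/v DMSO for 24 hr, then fixed and immunostained for phospho-histone H3 with Hoechst 33342. Mitotic arrest came from HCS fluorescent imaging, fitted bidirectionally against DMSO.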

Experiment [5] in a line: APR_HepG2_MitoMembPot_24hr: Apredica 24-hour HepG2 Assay for Mitochondrial Membrane Potential (AID 2282911). To be noted: imaging, actives raise or lower the signal. A digest of the protocol:
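Human hepatoma HepG2 cultures received ten compound concentrations up to 200 uM for 24 hr. Membrane-potential dye signal, captured by automated fluorescence microscopy, was scored for gain or loss against DMSO controls.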

Experiment [6] can be described thus: APR_HepG2_MitoMass_24hr: Apredica 24-hour HepG2 Assay for Mitochondrial Mass (AID 2282912). The note with it: high-content imaging, actives raise or lower the signal. Put shortly:
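HepG2 cells exposed 24 hr to 0.39–200 uM compound, 0.5% v/v DMSO, in duplicate. Stained before fixation with 250 nM MitoTracker Red CMXRos for 30 min, then imaged at 20x with Hoechst nuclei. Fitted in both directions against DMSO.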

A short description of experiment [7]: APR_HepG2_p53Act_24hr: Apredica 24-hour HepG2 Assay for p53 Activation (AID 2282913).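 Also: p53 protein immunofluorescence averaged per cell in HepG2 with Hoechst nuclei.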 The note with it: high-content imaging, actives raise or lower the signal. A digest of the protocol:
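Automated fluorescence imaging quantifies p53 immunostaining in HepG2 cells after a 24 hr exposure (0.39–200 uM, duplicate, 0.5% DMSO). Nuclei are located by Hoechst 33342 staining.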

The nature of experiment [8]: APR_HepG2_CellCycleArrest_72hr: Apredica 72-hour HepG2 Assay for Cell Cycle Arrest (AID 2282914). To be noted: high-content imaging, actives raise or lower the signal. Put shortly:
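Cell cycle arrest in HepG2 was scored from nuclear DNA content after 72 hr compound treatment (0.39–200 uM). Activity, either gain or loss, was fitted against the DMSO baseline.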

Experiment [9] is described as follows: APR_HepG2_CellLoss_72hr: Apredica 72-hour HepG2 Assay for Cell Loss (AID 2282915). To be noted: high-content imaging. Put shortly:
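HepG2 cells were exposed for 72 hr to compounds at 0.39–200 uM (ten concentrations, duplicate) in 0.5% v/v final DMSO. Nuclei were stained with Hoechst 33342 after 3.7% formaldehyde fixation, imaged at 20x, and counted; fits bidirectional versus DMSO.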

Experiment [10] in a line: APR_HepG2_MicrotubuleCSK_24hr: Apredica 24-hour HepG2 Assay for Microtubule CSK Stabilty (AID 2282909). The note with it: HepG2 microtubule cytoskeleton imaging, actives raise or lower the signal. A digest of the protocol: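 HepG2 cells were treated 24 hr with compound at 0.39–200 uM in duplicate (0.5% DMSO final), then fixed and permeabilized. Alpha-tubulin immunofluorescence was imaged by high-content microscopy, with bidirectional fitting against DMSO and taxol as positive control.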

Calls of active or inactive are those of the source. The calls were made as follows: active = hit-call score of the fitted dose curve at least 0.9, where 1 is the maximum; inactive = score below 0.9.

What is called AC50 is the concentration at which the activity in the assay is half-maximal.

Regarding `Nc1cccc(N)c1`, the call in experiment [1], in [2], in [3], in [4], in experiment [5] and in [6] was inactive. Besides, the compound was classed as inactive in experiment [7], in experiment [8] and in experiment [9].

As to `CC(=O)c1ccc2c(c1)[C@H](NC(=O)c1ccc(F)cc1)[C@@H](O)C(C)(C)O2`, the compound was called inactive in [1], in experiment [2], in [3], in experiment [10], in [4] and in [5]. The outcome in experiment [6], in [7] and in [9] was inactive.

With `Fc1ccccc1[C@@H](F)COC1CCC(Nc2ncnc3[nH]ncc23)CC1` (some centres not stated), the concentration at half-maximal activity (AC50) in [1] was 62.3 µM (active); in experiment [3], 52.4 µM (active); in experiment [10], 78.4 µM (active); in experiment [9], 59 µM (active). The compound was called inactive in [2], in experiment [4], in [5], in experiment [6] and in [7].

For `CNCc1ccc(NC(=O)c2c[nH]c3c2C(=O)CCC3)cc1`, the result in experiment [1], in experiment [2], in [3], in experiment [10], in experiment [4] and in [5] was inactive. The result in experiment [6] and in [7] was inactive. The half-maximal activity concentration (AC50) in [9] is 73.7 µM (active).

In the case of `CC(C)=CCCC(C)CCO` (configuration not stated), the compound was called inactive in experiment [1], in experiment [2], in [3], in experiment [4], in [5] and in [6]. Further, the result in [7] was inactive. Moreover, the values for the AC50 in [8] and in [9] were 0.0388 µM (active) and 0.0391 µM (active), respectively.

As for `CC(C)CC(C)(O)C#CC(C)(O)CC(C)C` (configuration not stated), the call in [1], in experiment [2], in experiment [3], in experiment [4], in experiment [5] and in experiment [6] was inactive. In addition, the outcome in [7], in experiment [8] and in experiment [9] was inactive.

Consider `CC(O)CN(CCN(CC(C)O)CC(C)O)CC(C)O` (configuration not stated), for which the compound was called inactive in experiment [1], in [2], in experiment [3], in experiment [10], in experiment [4] and in experiment [5]. Besides, the outcome in experiment [6], in experiment [7] and in [9] was inactive.

For `CCOc1cccc(-n2cc(C(=O)N3CCN(c4cc(C(=O)O)c5ccccc5c4)CC3)nc2-c2ccc(C)cc2)c1`, the AC50 in [1] is 97.5 µM (active); in experiment [3], 88.3 µM (active); in experiment [10], 101 µM (active); in experiment [4] it was 97.5 µM (active); in [6] it was 104 µM (active); in experiment [7] it was 99.3 µM (active). Also, the AC50 in experiment [9] was 81.9 µM (active). In addition, the compound was called inactive in [2] and in experiment [5].

As for `O=C1CCCCCN1`, the compound was classed as inactive in [1], in experiment [2], in [3], in experiment [4], in [5] and in [6]. Further, the call in [7], in experiment [8] and in experiment [9] was inactive.

For the compound `CC(C)=CCC/C(C)=C/CO`, the outcome in experiment [1], in experiment [2], in experiment [3], in experiment [10], in experiment [4] and in [5] was inactive. Further, the compound was classed as inactive in experiment [6] and in experiment [7]. Besides, the AC50 in experiment [9] is 81.1 µM (active).

Regarding `C1=CCCC=CCCC=CCC1`, the compound was classed as inactive in [1], in [2], in experiment [3], in experiment [10], in [4] and in experiment [5]. Further, the call in experiment [6], in [7] and in [9] was inactive.

Turning to `Cc1ccc(C)c(O)c1`, the compound was classed as inactive in experiment [1], in experiment [2], in experiment [3], in [10], in experiment [4] and in experiment [5]. Besides, the result in [6], in experiment [7] and in experiment [9] was inactive.

Turning to `C1N2CN3CN1CN(C2)C3`, the result in [1], in experiment [2], in [3], in experiment [4], in experiment [5] and in experiment [6] was inactive. The compound was classed as inactive in experiment [7], in [8] and in experiment [9].

In the case of `CCOCCOCCOCCO`, the outcome in experiment [1], in [2], in [3], in experiment [10], in [4] and in [5] was inactive. Besides, the call in [6], in [7] and in experiment [9] was inactive.

Regarding `CCCCC(CC)COC(=O)c1ccc(C(=O)OCC(CC)CCCC)cc1` (configuration not stated), the result in [1], in experiment [2], in experiment [3], in experiment [4], in experiment [5] and in experiment [6] was inactive. Moreover, the compound was called inactive in experiment [7] and in experiment [9]. The AC50 in experiment [8] is 32.4 µM (active).

Turning to `CC(C)CCO`, the outcome in [1], in [2], in experiment [3], in [4], in experiment [5] and in experiment [6] was inactive. Moreover, the call in [7], in [8] and in [9] was inactive.

For the compound `O=C(O)c1cccc(Oc2ccccc2)c1`, the compound was called inactive in experiment [1], in experiment [2], in [3], in experiment [4], in [5] and in experiment [6]. Also, the call in experiment [7], in [8] and in [9] was inactive.

As to `COc1ccc(/C=C/S(=O)(=O)NC(=O)c2ccc(C)cc2Cl)cc1`, the concentration at half-maximal activity (AC50) in experiment [1] was 102 µM (active); in experiment [5] it was 14.7 µM (active); in experiment [9] it was 57.3 µM (active). Moreover, the result in [2], in [3], in experiment [4], in experiment [6], in experiment [7] and in [8] was inactive.

For `CC1(C)C(=O)N(Br)C(=O)N1Br`, the result in experiment [1], in experiment [2], in experiment [3], in [4], in experiment [5] and in experiment [6] was inactive. The compound was classed as inactive in experiment [7], in experiment [8] and in [9].

In the case of `O=c1[nH]c2ccc(S(=O)CCN3CCC(Cc4ccc(F)cc4)CC3)cc2o1` (configuration not stated), the compound was classed as inactive in experiment [1], in experiment [2], in [3], in experiment [4], in experiment [5] and in [6]. In experiment [7], the outcome was inactive. The AC50 in [8] is 99.9 µM (active); in experiment [9] it was 76.1 µM (active).

On to `COC(=O)c1ccccc1O`, for which the compound was classed as inactive in experiment [1], in experiment [2], in experiment [3], in experiment [4], in [5] and in experiment [6]. In addition, the call in experiment [7] and in experiment [9] was inactive.

`CC1=CC(=O)CC(C)(C)C1`: the compound was classed as inactive in [1], in [2], in experiment [3], in experiment [4], in experiment [5] and in [6]. The compound was called inactive in experiment [7], in experiment [8] and in [9].

The values above are taken from PubChem BioAssay (EPA / NIEHS).
